# PubChem BioAssay AID1918969 (ICCB-Longwood Screening Facility, Harvard Medical School, 2023)
# In all, about 190,000 compounds went through this assay and about 280 (0.15%) were called active. Many of the other results were omitted from the sample, so actives are more common in it than they were. A number with no mark means an inactive call. No stated cut-off is given here; in the data, active means inhibition above about 27% (passing the limit was not always enough); inactive means the rest.
# Test system: HCMV UL50-UL53 nuclear egress complex (human cytomegalovirus)
# Assay: HCMV nuclear egress complex disruptors – biochemical, HTRF (AID 1918969)
# Settings: HTRF UL50-UL53 interaction, normalized percent inhibition; active compounds read high; concentration not given here
row,SMILES,inhibition [%]
1,CC1(C)CC(NCCNC2=CC(=C(C#N)C#N)CC(C)(C)C2)=CC(=C(C#N)C#N)C1,-0.1
2,CCC(Sc1nc2ncccc2o1)C(=O)N(Cc1ccccc1)C(C)C (configuration not stated),-29.3
3,CCCC(O)c1nc2ccccc2n1CCOc1ccccc1Cl (configuration not stated),-14.3
4,O=C(Cc1nc2ccccc2n1C(F)F)c1ccccc1,-21.1
5,CCCCn1c(SCC(=O)N2CCCC2)nc2cn(C)nc2c1=O,-19.7
6,Cc1cc(C)c2[nH]c(=O)c(CN(C(=O)Nc3ccccc3F)C3CC3)cc2c1,-21
7,Cn1c(CCc2ccc(NC(=O)CN3C(=O)COc4ccccc43)cc2)nc2ccccc21,-5.5
8,O=C(CCS(=O)(=O)c1ccc2c(c1)NC(=O)CS2)NCc1ccccc1Cl,-15.7
9,Cc1nnc(NC(=O)Cn2cnc3oc(C)c(C)c3c2=O)s1,-21.8
10,Cc1ccc(C)c(NC(=O)Cc2coc3ccc(C)cc23)c1,-31.3
11,CC(C)N(C(=O)CNc1cc(Cl)ccc1Cl)c1ccccc1,-6.5
12,O=C(CN1CCN(S(=O)(=O)c2ccc3[nH]c(=O)[nH]c3c2)CC1)N1CCCCCC1,-26.1
13,CCOc1ccc(NC(=O)CCCN2C(=O)/C(=C/c3ccc(Cl)cc3)SC2=S)cc1,-12.3
14,CCOC(=O)c1c(C)n(-c2ccc(Cl)cc2)c2ccc(Oc3nccc(Nc4ccccc4)c3C#N)cc12,-12.5
15,Cc1ccc(C2/C(=C(\O)c3ccccc3)C(=O)C(=O)N2CCN2CCOCC2)cc1 (configuration not stated),0.4
16,CCOC(=O)c1cccc(NC(=O)c2ccc(CN3CC(=O)N4CSCC4C3=O)cc2)c1 (configuration not stated),-6.4
17,OC(Cc1nc2ccccc2o1)c1ccccc1 (configuration not stated),-3.6
18,O=C1CC(c2ccc(S(=O)(=O)N3CCCc4ccccc43)cc2)CN1 (configuration not stated),-28.3
19,C#CCN1C(=O)C(c2c(-c3ccc(Cl)cc3)[nH]c3c2c(=O)n(C)c(=O)n3C)c2ccccc21 (configuration not stated),-14.2

row,SMILES,inhibition [%]
1,COC(=O)c1cc(S(=O)(=O)N2CCc3ccccc3C2)c[nH]1,-4.8
2,CCN1C(=O)c2cccc3c(S(=O)(=O)Nc4cccc(C)n4)ccc1c23,-9
3,Cc1ccc(CNC(=O)c2ccc(-n3nnc4cccnc43)cc2)cc1,-21.8
4,CCC(C)NS(=O)(=O)c1cc(C(=O)OC)n(C)c1C (configuration not stated),-32.5
5,CCOc1ccc(N2C(=O)N(CC(=O)N3CCCCC3C)c3ccccc3S2(=O)=O)cc1 (configuration not stated),-6.7
6,COc1ccc(OCC(=O)N2N=C(c3ccc(Cl)cc3)CC2c2ccco2)cc1 (configuration not stated),-31.7
7,O=C(NCN1CCN(CNC(=O)c2ccccc2)CC1)c1ccccc1,-42.2
8,O=C1c2ccccc2C(=O)C1c1ccccc1F,-3.9
9,CC1=Nc2c(ccc3cccnc23)C1(C)C,-24.6
10,COc1ccc(OCCCn2c(C3CC(=O)N(c4ccc(F)cc4)C3)nc3ccccc32)cc1 (configuration not stated),-4.1
11,CC1CCN(C(=O)Cn2ncc3c4ccccc4n(Cc4ccccc4)c3c2=O)CC1,-7.3
12,COC(=O)c1sccc1NC(=O)c1cc(=O)n2c(nc3cc(C)c(C)cc32)s1,-30.2
13,COc1ccc(CC(=O)OCC(=O)Nc2cc(C)ccc2C)cc1,20.6
14,Cc1n[nH]c(C)c1Cc1ccc(N)cc1,-0.1
15,Cn1cc(CCC(=O)NC2CC2)c2ccccc21,0.4
16,Cc1ccc(NC(=O)c2sc3ncnc(N4CCN(C)CC4)c3c2C)cc1F,-16.4
17,Cn1c2c(c3cc(C4CCCCC4)ccc31)CCCCC2=O,1.4
18,O=c1c(-c2nnc3c(Cl)nc4ccccc4n23)coc2ccccc12,-9.1
19,CCOC(=O)C1=C(C)N(c2ccc(OC)cc2)C(=O)/C1=C\c1ccco1,-53.1

row,SMILES,inhibition [%]
1,CCOc1cc(C=C2C(=O)NC(=O)NC2=O)ccc1OCCOc1ccc([N+](=O)[O-])cc1,-8.1
2,C#CCn1c(O)c(N=NC(=O)c2cc(OC)c(OC)c(OC)c2)c2ccccc21,-43.6
3,CCOC(=O)C1(C2(O)C(=O)c3ccccc3C2=O)CCCC1=O (configuration not stated),7.6
4,CN(C)S(=O)(=O)c1ccc2nc(NC(=O)CN3C(=O)c4ccccc4C3=O)sc2c1,-36.1
5,COc1ccc(F)cc1-c1cc(N2CCN(S(=O)(=O)c3ccc(F)c(Cl)c3)CC2)ncn1,-27.5
6,CC(C)CCNC(=O)C1(C)Cn2c(cc3ccccc32)C(=O)N1C1CC1 (configuration not stated),-9.6
7,Cc1cc(C(=O)CSc2ccc(S(=O)(=O)N(C)C)cn2)c(C)n1-c1ncn[nH]1,-15
8,CNC(=O)COC(=O)c1ccc(Br)o1,-3.2
9,O=C(NC1CCCC1)c1cc(-c2ccccc2)on1,-1.9
10,CC(C(=O)OCc1ccc(F)cc1)N1C(=O)c2ccccc2C1=O (configuration not stated),-2.6
11,NS(=O)(=O)c1ccc(NC(=O)c2cc(-c3ccc4c(c3)OCO4)nc3ccccc23)cc1,-4.6
12,COc1ccc(NC(=O)CN2C(=O)C(C)(C)c3ccccc32)cc1,-13.1
13,Cc1noc(C)c1COc1ccc(C(=O)OCC(=O)Nc2sc3c(c2C(N)=O)CCC3)cc1,13.2
14,CCOC(=O)c1ccc(N=C2SC(C(=O)Nc3ccc(C)cc3C)CC(=O)N2C)cc1 (configuration not stated),-8.2
15,CCn1c(COC(=O)C2CSC3(C)CCC(=O)N23)nc2cc(S(=O)(=O)N(C)C)ccc21 (configuration not stated),-24.2
16,N#CCCn1cc(C=NCc2ccccc2)c(-c2cc3ccccc3o2)n1,-30.5
17,Cc1ccc2nsnc2c1S(=O)(=O)NCCc1c(C)[nH]c2ccccc12,-75.9
18,O=C(Nc1c[nH]c(=O)[nH]c1=O)c1ccco1,-1.3
19,CCCCCCCCCCCCCCCC(=O)O[C@@H]1[C@@H](O)[C@@H](O)C([C@H](NC(=O)[C@@H]2C[C@@H](CCC)CN2C)[C@H](C)Cl)O[C@@H]1SC (some centres not stated),-4.7
